Screening results deposited in PubChem by National Center for Advancing Translational Sciences (NCATS).
Sampled rows, rich in hits. Any-hit rate of the full collection: about 1.6%.
Akt phos inh – Akt phosphorylation inhibition; Neuro2A IGF-stimulated pAkt S473 HTRF, 20 min; active compounds read low; activity change, % for hits at 50 µM; hit rate 0.32% among 360,000; AID 651550; in the data active = activity change below about -80%; inconclusive = mostly about -51% to -80%; note: % is set by controls: 0 for no effect and ±100 for the full control effect
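Neuro2A cells (4,500/well, DMEM with 0.5% FBS) were treated with compound at a single 50 µM final concentration, stimulated with 6 nM IGF for 20 min at 37 °C, and lysed. Phospho-Akt Ser473 was read by HTRF as 665/615 ratio ×10^4.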
Glioma ERSR ind – induces the endoplasmic reticulum stress response in human glioma cells; U87-MG GRP78 promoter luciferase reporter, 16 h; Potency, µM, inactives show top-dose activation, most hits filed as activators; hit rate 0.02% among 420,000; AID 602332; active = well fitted activation curve with a large enough effect; inconclusive = small, poorly fitted or top-dose-only effect; inactive = no such curve, though single readings can be large or run the other way; note: potency is the fitted concentration of half-maximal effect; series mostly up to about 76 µM; % of control where 0% means no effect; nearly all actives have a fitted effect of over 35% in size
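Stably transfected U87-MG human glioma cells carrying a GRP78-based luminescent sensor were seeded at 1000 cells/well, pin-dosed with compounds and incubated 16 h. Luciferase reagent was then added, and end-point luminescence was read after 10 min at room temperature.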
gsp ag – gsp mutant agonism; Potency, µM (doses to about 76.9 µM), inactives show at the highest dose activation (cAMP increase), most hits filed as activators; hit rate 0.13% among 340,000; AID 624287; gsp mutant cells, cAMP HTRF, 30 min; active = well fitted activation curve with a large enough effect; inconclusive = small, poorly fitted or top-dose-only effect, or another doubt; inactive = no such curve, though single readings can be large or run the other way; cell line not stated here;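 note: phosphodiesterase inhibitor Ro 20-1724 added with compounds to block cAMP breakdown; potency is the fitted concentration of half-maximal effect; nearly all actives have a fitted effect of over 60% in size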
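Cells stably selected in G418 were plated at 2000/well, grown 16-24 hr, then given compounds in DMSO with the PDE inhibitor […] (300 uM solution added) for 30 min at 37C; cAMP was read by HTRF.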
hERG WT inh – inhibitors of human wildtype KCNH2 potassium channel | U2OS, BacMam KCNH2, thallium flux FluxOr; active compounds read low | activity change, % at 1.84 µM | hit rate 0.37% among 340,000 | AID 720551;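 active = maximum activity change below -70%; inconclusive = maximum activity change between -70% and -50%; inactive = maximum activity change above -50%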; note: % is set by controls: 0 for no effect and ±100 for the full control effect
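U2OS cells transduced with wild-type KCNH2 virus are loaded with FluxOr dye for 45 min, and thallium flux is measured in kinetic reads before and after stimulation buffer. Rate constants are normalized to DMSO controls.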
gsp antagonist – antagonists of gsp mutant (McCune-Albright syndrome); gsp-mutant cells, cAMP HTRF, 30 min; hit rate 0.4% among 340,000; AID 624288; Potency, µM (doses to about 76.9 µM), for the others: top-dose activity change, negative = inhibition, actives largely listed as inhibitors; calls by dose curve; cell line not stated here;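 note: intracellular cAMP measured with PDE inhibitor Ro 20-1724 present during compound exposure; potency is the fitted concentration of half-maximal effect; % is set by controls: 0 for no effect and ±100 for the full control effect; nearly all actives have a fitted effect of over 65% in size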
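G418-selected cells were plated in DMEM/10% FBS for 16-24 h at 37C, then treated with compounds plus the PDE inhibitor […] (300 uM solution added) for 30 min at 37C. Intracellular cAMP was measured by HTRF after 30 min lysis at room temperature.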
KCNH2 3.1 block – inhibitors of human KCNH2 3.1 potassium channel isoform | U2OS KCNH2 3.1, thallium flux FluxOr; active compounds read low | activity change, % (tested at about 1.8 µM) | hit rate 0.95% among 340,000 | AID 720553;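 active = maximum activity change below -70%; inconclusive = maximum activity change from -70% to -50%; inactive = maximum activity change above -50%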;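 note: thallium influx rate constant from kinetic fluorescence after stimulation buffer; % is set by controls: 0 for no effect and ±100 for the full control effect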
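Measured as rate of thallium-driven FluxOr signal in transduced U2OS cells carrying the 3.1 channel, read kinetically for 2 min upon stimulation; values are rate constants scaled to DMSO control wells.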
An asterisk follows results filed as active; i = inactive; ? = inconclusive; · = no result given; [ ] = remark or other dose.

SMILES	Akt phos inh	Glioma ERSR ind	gsp ag	hERG WT inh	gsp antagonist	KCNH2 3.1 block
O=C(CCCN1CCC(C(=O)c2ccc(F)cc2)CC1)c1ccc(F)cc1	i	-2%	-1%	-74*	11%	-103*
Cc1cc(C(=O)Nc2ccccc2-c2nc(CNC(=O)C3COc4ccccc4O3)c(C)o2)c(C)o1 (stereo not given)	·	0%	·	·	·	·
NNC(=O)c1[nH]c2ccc([N+](=O)[O-])cc2c1-c1ccccc1	i	-7%	?	-4	12%	-4
CS(=O)(=O)c1nc(-c2ccc(F)cc2)cc(C(F)(F)F)n1	i	-15%	-15%	-17	-4%	·
CCOC(=O)C1CCCN(C(=O)c2cnn(-c3ncc4c(n3)-c3ccccc3CC4)c2C)C1 (stereo not given)	·	0%	·	·	·	·
COC(=O)COc1ccc(/C=N/NC(=O)CN(c2ccccc2OC)S(=O)(=O)c2ccccc2)cc1	i	-14%	-25%	-21	-16%	-89*
CSc1nnc(NC(=O)c2nc(S(=O)(=O)Cc3ccccc3)ncc2Cl)s1	i	-19%	-10%[15.4 µM]	5	32µM*	6
CCOC(=O)CNC(=O)c1cc(-c2ccccn2)nc2c(C)c(Cl)ccc12	i	-1%	-6%[15.4 µM]	-1	-2%	-168*
CCc1nnc(SCC(=O)Nc2ccc3c(c2)OCO3)n1CC	i	1%	15%[15.4 µM]	-205*	-6%	·
OC(CNCc1ccco1)Cn1c2ccc(Br)cc2c2cc(Br)ccc21 (stereo not given)	i	0%	-91%	-98*	19%	-100*
COc1cc(-c2ccc(Cl)cn2)cc2c1OCCN(S(=O)(=O)C[C@]13CC[C@H](CC1=O)C3(C)C)C2	·	-2%	·	·	·	·
CCN(CC)c1ccc(NC(=O)Nc2ccccc2C(F)(F)F)cc1	-116%*	2%	20%	1	8%	-1
COc1cc(=O)n2c(c1C(=O)NCc1ccco1)CCN(C(=O)c1cccnc1SC)CC2	·	0%	·	·	·	·
O=C(C[n+]1cc(Br)cc(Br)c1)c1cccc([N+](=O)[O-])c1	i	-4%	-2%[15.4 µM]	-9	-2%	-80*
CC(NC(=O)c1cc2c(s1)CCCC2)C(C)(C)C (stereo not given)	i	2%	-20%	4	0%	-35
COc1cccc(C2(CC(=O)N3CCN(c4ccccn4)CC3)CC(=O)N(C3CCCC3)C2=O)c1 (stereo not given)	·	-2%	·	·	·	·
COc1cccc(C(=O)NCc2nc(-c3cccc(NC(=O)c4ccoc4C)c3)oc2C)c1OC	·	-7%	·	·	·	·
CCOc1ccc(/C=N/NC(=O)Cc2ccccc2)cc1CN1CC2CC(C1)c1cccc(=O)n1C2 (stereo not given)	i	2%	·	0	35µM*	-11
Oc1ccccc1N=N/C(=N/Nc1ccccc1O)c1ccccc1	i	0%	·	2	-9%	0
NC(N)=NCCCC(N)C(=O)O (stereo not given)	·	-3%	·	·	·	·
CCOC(=O)N/N=C\c1ccc(OC(=O)c2ccco2)cc1	i	5%	23%[15.4 µM]	-154*	1%	-3
Cc1cccc(C)c1NC(=O)c1ccc(-c2ccc(Cl)cc2Cl)o1	-115%*	-5%	0%	9	-22%	-8
COc1ccc2ccccc2c1CN1CCCC(CO)C1 (stereo not given)	-112%*	-5%	1%	1	13%	1
Cc1cc2c(c(-c3ccc(Cl)cc3)c1)OC(CNC(=O)Cc1c(C)noc1C)C2 (stereo not given)	·	-4%	·	·	·	·
CCC(=O)c1ccc(OCC(O)CN2CCN(C(c3ccccc3)c3ccccc3)CC2)cc1 (stereo not given)	i	-2%	-9%	-88*	-4%	-98*
SMILES	Akt phos inh	Glioma ERSR ind	gsp ag	hERG WT inh	gsp antagonist	KCNH2 3.1 block
Cn1c(=O)[nH]c(=O)c2c1nc(SCCN1CCCCC1)n2CCCc1ccccc1	i	-2%	2%	-1	-9%	-32
COc1cccc(C(=O)N(Cc2cc3ccc(C)cc3nc2N(C)C)C2CC2)c1OC	·	-4%	·	·	·	·
Cc1ccc(C(=O)NCCN(C)C)cc1C	-107%*	-2%	1%	-6	-2%	5
Nc1cc([N+](=O)[O-])cc(N)c1N	·	2%	·	·	·	·
CCOC(=O)N1CCN(CC(O)COc2ccc(-c3ccccc3)cc2)CC1 (stereo not given)	i	-2%	-44%	8	-7%	-26
O=c1oc2ccccc2cc1-c1csc(NN=C2CCCC2)n1	i	3%	-21%	-5	-28%	-18
Cc1cc(Cl)ccc1OCC(=O)Nc1cccc(-c2nc3ccccc3o2)c1	·	-1%	·	·	·	·
O=C(Nc1cccc(-c2cccc(Cl)c2)c1)C1CCN(Cc2ccon2)CC1	i	-5%	-14%	38	-22%	-48
COc1ccc(CN2CCCN(S(=O)(=O)c3ccc(Br)cc3)CC2)cc1	i	-2%	3%	-126*	3%	-102*
O=C(CCc1ccccc1)NNC(=O)COc1ccccc1	i	-2%	-5%	7	11%	-100*
COc1cccc(C(=O)C2CCCN(Cc3cccn3-c3ccccn3)C2)c1 (stereo not given)	i	-4%	-20%[15.4 µM]	?	4%	-101*
CCOc1ccc(NC(=O)CN2CCN(CC(=O)Nc3cccc(F)c3)CC2)cc1	i	-4%	7%	-20	5%[15.4 µM]	-85*
CCOC(=O)Cc1csc(N/C(=N/S(=O)(=O)c2cc(Br)ccc2OCC)c2ccccc2)n1	i	-5%	1%	-261*	-24%	-170*
COc1ccccc1N1CCN(CCCn2c(=S)[nH]c3ccccc3c2=O)CC1	i	-7%	2%	39	-14%	-28
Cc1ccc(NC(=S)N/N=C2\CC3CC=CC23)c(C)c1 (stereo not given)	i	-4%	-25%	-3	-1%	3
CC(=O)Oc1ccccc1C1C[C@]2(C)CC(=O)NC2N1C(C)=O (stereo not given in full)	i	-5%	2%	2	6%	-107*
COC(=O)c1cc(S(=O)(=O)NCC2CCN(Cc3ccccc3F)CC2)c[nH]1	i	0%	-9%	11	7%	-118*
CC12CCC(C(=O)NCCN3CCCCC3)(CC1=O)C2(C)C (stereo not given)	-114%*	3%	-15%	-9	4%	-16
O=C(Oc1cccc(NC(=O)c2ccccc2Cl)c1)c1ccc([N+](=O)[O-])cc1	i	-6%	-28%	-186*	-2%	-13
Cc1ccc(CNc2nc(C)c(-c3ccn(CCN4CCOCC4)n3)s2)o1	·	-3%	·	·	·	·
